# Where “and” joins values, the source holds several entries; their conditions need not be identical. Equal entries are not always repeated. Unmarked numbers belong to inactive results. Inconclusive results are not listed. Calls of active or inactive are those of the source. The call rests on the fitted dose curve; in most records, active means well fitted activation curve with a large enough effect in the repeat runs; inconclusive means weak or mixed curves; inactive means flat fitted curve, though single readings scatter.
# Assay: A CellTox Green Cytotoxicity Assay to monitor cytotoxicity in HEK293 cells - 32 hour (AID 1224881); further: nearly all actives have a fitted effect of over 40% in size
# Conditions: CellTox Green fluorescence; series mostly up to 76.8 µM; cytotoxicity increase: at the top concentration
# How it was run: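 Tox21 screen in HEK293: membrane-impermeant cyanine dye fluoresces on binding dead-cell DNA; compound pinned 5 h post-seeding, plates held at 37 C, signal read repeatedly through 40 h.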
# On the % scale 0 is the no-effect control and ±100 the full control effect; potency means the concentration at half of the fitted maximal effect.
SMILES,cytotoxicity increase,Potency
CC(=O)OC1(c2ccccc2)CCN(CCc2ccccc2)CC1,19.6%,–
CSCCCN=C=S,21.7%,–
CC(C)(C)c1ccc(CSc2cnn(C(C)(C)C)c(=O)c2Cl)cc1,16.2%,–
C=CCC1=C(C)C(OC(=O)C2C(C=C(C)C)C2(C)C)CC1=O (stereo not given),–,51.9 µM (active)
O=[N+]([O-])c1c2ccccc2cc2ccccc12,–,5.43 µM (active)
O=C(CBr)c1ccc(O)cc1,16.4%,–
CCCN(CCC)CCc1c[nH]c2ccccc12,-6.27%,–
CC1CCC(C(C)C)C(OC(=O)c2ccccc2N)C1 (stereo not given),–,38.4 µM (active)
CCOC(=O)c1ccccc1S(=O)(=O)NC(=O)Nc1nc(Cl)cc(OC)n1,–,54.9 µM (active)
N#Cc1c(-c2ccc(Cl)cc2)[nH]c(C(F)(F)F)c1Br,–,49 µM (active)
ClC1=C(Cl)C2(Cl)C3C(Cl)C(Cl)CC3C1(Cl)C2(Cl)Cl (stereo not given),–,48.8 µM (active) and 49 µM (active)
CC(C)(C)C(O)C(Oc1ccc(-c2ccccc2)cc1)n1cncn1 (stereo not given),12.2%,–
CCC(C)c1cc([N+](=O)[O-])cc([N+](=O)[O-])c1OC(=O)C=C(C)C (stereo not given),-0.428%,–
COc1cccc2c1C(=O)c1c(O)c3c(c(O)c1C2=O)C[C@@](O)(C(=O)CO)CC3OC1CC(N2CCOC(OC)C2)C(O)C(C)O1 (stereo not given in full),3.31% [at 35.3 µM],–
[Cl][Sb]([Cl])[Cl],13.6%,–
CC(Cc1ccc(C(C)(C)C)cc1)CN1C[C@@H](C)O[C@@H](C)C1 (stereo not given in full),–,49 µM (active)
Clc1ccc(CO/N=C(\Cn2ccnc2)c2ccc(Cl)cc2Cl)c(Cl)c1,20.4% [at 35.3 µM],–
CC(=O)/C=C/c1ccc2c(c1)OCO2,-1.41%,–

SMILES,cytotoxicity increase,Potency
CC(C)CC(C)Nc1ccc(Nc2ccccc2)cc1 (stereo not given),–,48.2 µM (active)
Nc1ccccc1C(=O)Oc1ccc2ccccc2c1,0.28%,–
COC(=O)N(C(=O)N1CO[C@@]2(C(=O)OC)Cc3cc(Cl)ccc3C2=N1)c1ccc(OC(F)(F)F)cc1,0.262%,–
COc1ccc(OC)c(C=O)c1,-31.6%,–
CCOP(=O)(NC(C)C)Oc1ccc(SC)c(C)c1 (stereo not given),8.77%,–
ClC1=C(Cl)C2(Cl)C3C(Cl)C=CC3C1(Cl)C2(Cl)Cl (stereo not given),–,55.2 µM (active) and 49 µM (active)
CCCCCCCCc1ccc(O)cc1,–,17.5 µM (active)
CC[C@H](C)[C@H]1O[C@]2(C=C[C@@H]1C)C[C@@H]1C[C@@H](C/C=C(\C)[C@@H](O[C@H]3C[C@H](OC)[C@@H](O[C@H]4C[C@H](OC)[C@@H](O)[C@H](C)O4)[C@H](C)O3)[C@@H](C)/C=C/C=C3\CO[C@@H]4[C@H](O)C(C)=C[C@@H](C(=O)O1)[C@]34O)O2,19.8% [at 35.3 µM],–
CC(C)(C)c1cc([N+](=O)[O-])cc(C(C)(C)C)c1O,25.8%,–
Cc1cc(C(C)(C)c2cc(C)c(O)c(C)c2)cc(C)c1O,24.9%,–
CC(C)Oc1cccc(NC(=O)c2ccccc2C(F)(F)F)c1,–,1.23 µM (active)
C[C@]12CC[C@@H]3c4ccc(OC(=O)N(CCCl)CCCl)cc4CC[C@H]3[C@@H]1CC[C@@H]2O,-11.9% [at 35.3 µM],–
CC(C)OC(=S)S,-1.5%,–
Clc1ccc(CCC(Cn2ccnc2)Sc2c(Cl)cccc2Cl)cc1 (stereo not given),22.6% [at 35.3 µM],–
ClC1=C(Cl)[C@]2(Cl)[C@@H]3[C@@H]4C[C@@H]([C@H]5O[C@@H]45)[C@@H]3[C@@]1(Cl)C2(Cl)Cl,–,43.6 µM (active)
Oc1cc(Cl)c(Cl)c(Cl)c1,–,11.7 µM (active)
CC(=O)c1cc(C(C)(C)C)cc2c1CCC2(C)C,–,38.9 µM (active)
CCCCOCN(C(=O)CCl)c1c(CC)cccc1CC,17.7%,–

# Assay: A CellTox Green Cytotoxicity Assay to monitor cytotoxicity in HepG2 cells - 0 hour (AID 1224882); further: nearly all actives have a fitted effect of over 35% in size
# Conditions: CellTox Green fluorescence; series mostly up to 76.8 µM; cytotoxicity: at the top concentration
# How it was run: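 Measurements at 0, 8, 16, 24, 32 and 40 h of treatment captured CellTox Green fluorescence in HepG2 cells that had been co-plated with reagent and preincubated 5 h at 37 C/5% CO2.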
SMILES,cytotoxicity,Potency
CC(=O)OC1(c2ccccc2)CCN(CCc2ccccc2)CC1,-4.13%,–
CSCCCN=C=S,-2.21%,–
CC(C)(C)c1ccc(CSc2cnn(C(C)(C)C)c(=O)c2Cl)cc1,6.26%,–
O=[N+]([O-])c1c2ccccc2cc2ccccc12,-10.9%,–
O=C(CBr)c1ccc(O)cc1,-2.06%,–
CCCN(CCC)CCc1c[nH]c2ccccc12,-6.24%,–
CC1CCC(C(C)C)C(OC(=O)c2ccccc2N)C1 (stereo not given),-0.864%,–
CCOC(=O)c1ccccc1S(=O)(=O)NC(=O)Nc1nc(Cl)cc(OC)n1,-1.77%,–
N#Cc1c(-c2ccc(Cl)cc2)[nH]c(C(F)(F)F)c1Br,-7.62%,–
ClC1=C(Cl)C2(Cl)C3C(Cl)C(Cl)CC3C1(Cl)C2(Cl)Cl (stereo not given),–,inactive
CC(C)(C)C(O)C(Oc1ccc(-c2ccccc2)cc1)n1cncn1 (stereo not given),-4.4%,–
CCC(C)c1cc([N+](=O)[O-])cc([N+](=O)[O-])c1OC(=O)C=C(C)C (stereo not given),-2.32%,–
COc1cccc2c1C(=O)c1c(O)c3c(c(O)c1C2=O)C[C@@](O)(C(=O)CO)CC3OC1CC(N2CCOC(OC)C2)C(O)C(C)O1 (stereo not given in full),26% [at 35.3 µM],–
[Cl][Sb]([Cl])[Cl],-0.609%,–
CCOP(=S)(OCC)OC(Cl)C(Cl)(Cl)Cl (stereo not given),2.59%,–
CC(Cc1ccc(C(C)(C)C)cc1)CN1C[C@@H](C)O[C@@H](C)C1 (stereo not given in full),-4.28%,–
Clc1ccc(CO/N=C(\Cn2ccnc2)c2ccc(Cl)cc2Cl)c(Cl)c1,-1.11% [at 35.3 µM],–

SMILES,cytotoxicity,Potency
CC(=O)/C=C/c1ccc2c(c1)OCO2,2.81%,–
CC(C)CC(C)Nc1ccc(Nc2ccccc2)cc1 (stereo not given),-9.68%,–
O=[N+]([O-])c1cc(Cl)ccc1Cl,-12.6%,–
Nc1ccccc1C(=O)Oc1ccc2ccccc2c1,12.1%,–
COC(=O)N(C(=O)N1CO[C@@]2(C(=O)OC)Cc3cc(Cl)ccc3C2=N1)c1ccc(OC(F)(F)F)cc1,4.82%,–
COc1ccc(OC)c(C=O)c1,-4.71%,–
CCOP(=O)(NC(C)C)Oc1ccc(SC)c(C)c1 (stereo not given),1.31%,–
ClC1=C(Cl)C2(Cl)C3C(Cl)C=CC3C1(Cl)C2(Cl)Cl (stereo not given),–,inactive
CCCCCCCCc1ccc(O)cc1,0.0745%,–
CC[C@H](C)[C@H]1O[C@]2(C=C[C@@H]1C)C[C@@H]1C[C@@H](C/C=C(\C)[C@@H](O[C@H]3C[C@H](OC)[C@@H](O[C@H]4C[C@H](OC)[C@@H](O)[C@H](C)O4)[C@H](C)O3)[C@@H](C)/C=C/C=C3\CO[C@@H]4[C@H](O)C(C)=C[C@@H](C(=O)O1)[C@]34O)O2,0.405% [at 35.3 µM],–
CC(C)(C)c1cc([N+](=O)[O-])cc(C(C)(C)C)c1O,-2.19%,–
Cc1cc(C(C)(C)c2cc(C)c(O)c(C)c2)cc(C)c1O,4.82%,–
CC(C)Oc1cccc(NC(=O)c2ccccc2C(F)(F)F)c1,–,49 µM (active)
CC(C)OC(=S)S,-3.41%,–
Oc1cc(Cl)c(Cl)c(Cl)c1,-0.701%,–
CC(=O)c1cc(C(C)(C)C)cc2c1CCC2(C)C,6.42%,–
CCCCOCN(C(=O)CCl)c1c(CC)cccc1CC,0.984%,–

# Source: PubChem BioAssay (Tox21)
